The record followed here is PubChem BioAssay.

For some of these results: Measured potencies and affinities stand elsewhere. This is one part of the list. Results filed as inconclusive are left out. Activity calls are given as the source filed them. Unless noted, the rule behind the calls is not given here.

The nature of assay [1]: Ring1 mRNA increase in mouse ESCs, confirmation, esBAF inhibitor project, cell-based, mouse ESC, RT-qPCR, cherry-pick (AID 743176;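 active = Ring1 gene expression raised more than 2-fold over untreated cells in both replicates at either tested dose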;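 note: Ring1 transcript normalised to actin housekeeping signal by TaqMan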). As to conditions: mouse ESC E14, Ring1 mRNA RT-qPCR fold change, stronger effect = higher value. In general terms: Quantitative PCR measures a nucleic acid by following its amplification.
Assay [2] can be described thus: esBAF inhibition via Bmi1 de-repression, confirmation, cell-based, RT-qPCR, mouse ESC, single point, cherry-pick (AID 743180;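 active = Bmi1 expression fold change above 6 at either tested concentration, seen in replicate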). As to conditions: mouse ESC E14, Bmi1 mRNA qPCR fold, stronger effect = higher value.
A short description of assay [3]: A549 cell cytotoxicity, cytotoxicity control, plate reader, single point, cherry-pick (AID 743188). As to conditions: at 25 µM.
Assay [4] can be described thus: HepG2 cell cytotoxicity, cytotoxicity control, plate reader, single point, cherry-pick (AID 743189; in the data active = activity change below about -50%). As to conditions: at 25 µM, stronger effect = lower value.
Assay [5] in a line: HEK293 cell cytotoxicity, cytotoxicity control, plate reader, single point, cherry-pick (AID 743190; in the data active = activity change below about -38%, passing the limit was not always enough). As to conditions: at 25 µM.
Assay [6] in a line: Fgf4 mRNA decrease in mouse ESCs, confirmation, esBAF inhibitor project, cell-based, mouse ESC, RT-qPCR, cherry-pick (AID 743177;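 active = Fgf4 expression under 0.8 fold of control in both repeat measurements at one or both tested doses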;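 note: Fgf4 transcript normalised to actin in duplex TaqMan qPCR; cells exposed to compound for 24 h before lysis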). The following applies: mouse ESC E14, Fgf4 mRNA qPCR fold change, stronger effect = lower value.
A short description of assay [7]: A549 cell cytotoxicity, dose response, cytotoxicity control, plate reader, cherry-pick, antagonist series (AID 743412).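 Note: 0% = neutral control wells and -100% = positive control wells.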
Assay [8] in a line: cytotoxicity in OVCAR8 ovarian cancer cells, dose response, PAX8 project, cell-based, plate reader, dry powder samples (AID 743197).
Assay [9] can be described thus: HepG2 cell cytotoxicity, dose response, cytotoxicity control, plate reader, cherry-pick, antagonist series (AID 743416).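 Note: 0% = neutral control wells and -100% = positive control wells.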

In the case of `COc1ccc(/C=N/OCc2ccccc2C#N)c(OC)c1`, the fold change is 1.08 in assay [1] (Ring1 fold increase, at 7 µM); 0.981 (inactive) in [1] (at 33 µM); 1.34 in assay [2] (Bmi1 de-repression, at 7 µM); 1.44 (inactive) in assay [2] (at 33 µM). In assay [3], the cell viability change % (negative = cytotoxic) is -7.58% (inactive). The activity change, negative = inhibition in assay [4] is -31.8% (inactive); in assay [5], -7.24% (inactive).
As to `COC(=O)/C(=C1\Oc2ccc(C(C)(C)C)cc2S1)C(F)(F)F`, the fold change in assay [1] (Ring1 fold increase, at 7 µM) was 1.4; in [1] (at 33 µM), 1.09 (inactive); in assay [2] (Bmi1 de-repression, at 7 µM) it was 1.51; in assay [2] (at 33 µM) it was 1.42 (inactive). Besides, the Fgf4 expression fold change in assay [6] (Fgf4 expression, at 7 µM) was 1.06; in [6] (at 33 µM) it was 0.881 (inactive). Moreover, in assay [3], the cell viability change % (negative = cytotoxic) was -9.79% (inactive). For the same compound, the activity change, negative = inhibition in assay [4] is -31.4% (inactive); in assay [5], 0.258% (inactive).
With `COc1ccc(CC(=O)Nc2cccc(-c3nnc(-c4cccc(C)c4)o3)c2)cc1OC`, the outcome in [7] was inactive.
As to `COc1cc2ccccc2cc1C(=O)Nc1ccccc1C`, the fold change was 1.25 in assay [1] (Ring1 fold increase, at 7 µM); 0.965 (inactive) in assay [1] (at 33 µM); 1.37 in assay [2] (Bmi1 de-repression, at 7 µM); 1.49 (inactive) in [2] (at 33 µM). Also, the Fgf4 expression fold change in assay [6] (Fgf4 expression, at 7 µM) was 0.978; in [6] (at 33 µM), 0.878 (inactive). Also, the cell viability change % (negative = cytotoxic) in assay [3] was -15.3% (inactive). In addition, the values for the activity change, negative = inhibition in assay [4] and in assay [5] were -26.3% (inactive) and -24.6% (inactive), respectively.
For the compound `COc1ccc(-c2csc(NC(=O)c3ccc(OCC(=O)N4CCOCC4)c(OC)c3)n2)cc1`, the result in assay [7] was inactive.
Turning to `Clc1cccc(Cl)c1Cn1nnc(-c2cccs2)n1`, the fold change in [1] (Ring1 fold increase, at 7 µM) was 1.24; in assay [1] (at 33 µM), 0.998 (inactive); in assay [2] (Bmi1 de-repression, at 7 µM) it was 1.24; in assay [2] (at 33 µM), 1.5 (inactive). In addition, the Fgf4 expression fold change is 1.02 in [6] (Fgf4 expression, at 7 µM) and 0.892 (inactive) in [6] (at 33 µM). Also, the cell viability change % (negative = cytotoxic) in assay [3] is -14.2% (inactive). For the same compound, the activity change, negative = inhibition was -32% (inactive) in assay [4] and -18.7% (inactive) in assay [5].
Turning to `C/C(=C\C(=O)c1cccnc1)Nc1ccc(C)c(C)c1`, the fold change is 1.22 in assay [1] (Ring1 fold increase, at 7 µM); 1.07 (inactive) in assay [1] (at 33 µM); 1.46 in assay [2] (Bmi1 de-repression, at 7 µM); 1.59 (inactive) in assay [2] (at 33 µM). Moreover, the Fgf4 expression fold change was 1.06 in [6] (Fgf4 expression, at 7 µM) and 0.903 (inactive) in [6] (at 33 µM). Moreover, the cell viability change % (negative = cytotoxic) in [3] was -3.61% (inactive). The activity change, negative = inhibition in assay [4] is 12.6% (inactive); in [5] it was -0.923% (inactive).
For `COc1cc(NC(=O)c2cccc3c(-c4cccnc4)coc23)cc(OC)c1OC`, the outcome in assay [7] was inactive.
For the compound `O=S(=O)(NC[C@@H]1CC[C@@H]2[C@@H](CN2CC(c2ccccc2)c2ccccc2)O1)c1ccccc1F`, the call in [8] was inactive.
Consider `CN(C)c1ccc(CSc2ccccc2)cc1`, for which the fold change in assay [1] (Ring1 fold increase, at 7 µM) is 1.14; in assay [1] (at 33 µM), 1.08 (inactive); in assay [2] (Bmi1 de-repression, at 7 µM), 1.01; in assay [2] (at 33 µM) it was 0.984 (inactive). In addition, the cell viability change % (negative = cytotoxic) in [3] was 5.13% (inactive). Besides, the figures for the activity change, negative = inhibition in [4] and in assay [5] were -22.2% (inactive) and 0.895% (inactive), respectively.
`Cc1ccc(-c2cc(C(=O)N(C)Cc3cnn(C)c3C)c3cc(Br)ccc3n2)cc1`: the call in assay [7] was inactive.
For the compound `O=C(Nc1ccccc1)c1cn2ccccc2n1`, the result in assay [7] was inactive.
Same read-out and setting: the result for `Cc1ccc(-c2nnc(Nc3ccccc3)o2)cc1` reads “inactive”.
Turning to `O=C(c1ccc(Cl)cc1)c1cnc(Nc2ccccc2)s1`, the fold change was 1.37 in assay [1] (Ring1 fold increase, at 7 µM); 1.43 (inactive) in assay [1] (at 33 µM); 1.41 in [2] (Bmi1 de-repression, at 7 µM); 1.36 (inactive) in assay [2] (at 33 µM). Further, the Fgf4 expression fold change in [6] (Fgf4 expression, at 7 µM) was 1.07; in assay [6] (at 33 µM), 0.927 (inactive). Moreover, in assay [3], the cell viability change % (negative = cytotoxic) is -9.73% (inactive). Also, the activity change, negative = inhibition is -14.8% (inactive) in [4] and -18.7% (inactive) in assay [5].
For the compound `O=C(CCNC(=O)c1ccccc1)Nc1nc2ccccc2s1`, the fold change in [1] (Ring1 fold increase, at 7 µM) is 1.2; in assay [1] (at 33 µM) it was 0.581 (inactive); in assay [2] (Bmi1 de-repression, at 7 µM), 1.36; in assay [2] (at 33 µM), 1.77 (inactive). Besides, the Fgf4 expression fold change was 0.839 in [6] (Fgf4 expression, at 7 µM) and 0.653 (active) in [6] (at 33 µM). Also, the cell viability change % (negative = cytotoxic) in [3] is -14% (inactive). Also, the values for the activity change, negative = inhibition in assay [4] and in [5] were 11.7% (inactive) and -12.3% (inactive), respectively.
Regarding `Cc1ccc(C(=O)Nc2ccc3c(c2)OCO3)cc1S(=O)(=O)N1CCCCC1`, the fold change in [1] (Ring1 fold increase, at 7 µM) is 1.42; in [1] (at 33 µM), 1.4 (inactive); in assay [2] (Bmi1 de-repression, at 7 µM), 1.85; in [2] (at 33 µM), 1.9 (inactive). The Fgf4 expression fold change in assay [6] (Fgf4 expression, at 7 µM) is 0.993; in assay [6] (at 33 µM) it was 0.915 (inactive). Further, the cell viability change % (negative = cytotoxic) in [3] was 4.97% (inactive). Further, the activity change, negative = inhibition is -30.2% (inactive) in assay [4] and -2.34% (inactive) in assay [5].
On to `Cc1ccc(-c2nc(COC(=O)c3c(C)noc3C)cs2)cc1`, for which the fold change in assay [1] (Ring1 fold increase, at 7 µM) was 1.44; in assay [1] (at 33 µM), 1.18 (inactive); in assay [2] (Bmi1 de-repression, at 7 µM), 1.56; in assay [2] (at 33 µM), 1.73 (inactive). Besides, the Fgf4 expression fold change was 1.15 in assay [6] (Fgf4 expression, at 7 µM) and 1.07 (inactive) in assay [6] (at 33 µM). Further, the cell viability change % (negative = cytotoxic) in [3] was -1.11% (inactive). For the same compound, the activity change, negative = inhibition in assay [4] is -41.9% (inactive); in [5], -15.3% (inactive).
As to `O=C(NN=Cc1ccc2c(c1)CCC2)c1ccccc1O`, the fold change in assay [1] (Ring1 fold increase, at 7 µM) was 1.13; in [1] (at 33 µM), 1.24 (inactive); in assay [2] (Bmi1 de-repression, at 7 µM) it was 1.51; in assay [2] (at 33 µM), 1.77 (inactive). The Fgf4 expression fold change is 0.906 in [6] (Fgf4 expression, at 7 µM) and 0.972 (inactive) in [6] (at 33 µM). Also, in assay [3], the cell viability change % (negative = cytotoxic) is -5.69% (inactive). Moreover, the activity change, negative = inhibition in assay [4] is -32.1% (inactive); in assay [5] it was 0.295% (inactive).
As to `COc1ccc(Nc2ncnc3sc(C)cc23)cc1`, the fold change in assay [1] (Ring1 fold increase, at 7 µM) was 1.32; in assay [1] (at 33 µM), 1.33 (inactive); in assay [2] (Bmi1 de-repression, at 7 µM) it was 1.3; in assay [2] (at 33 µM), 1.05 (inactive). Also, the Fgf4 expression fold change in assay [6] (Fgf4 expression, at 7 µM) was 1.18; in assay [6] (at 33 µM), 1.26 (inactive). The cell viability change % (negative = cytotoxic) in assay [3] was -6.19% (inactive). Moreover, the activity change, negative = inhibition is -4.23% (inactive) in [4] and -3.92% (inactive) in [5].
As to `C[C@@H]1CN([C@H](C)CO)C(=O)CCCn2nncc2CO[C@H]1CN(C)C(=O)Nc1cccc2ccccc12`, the result in assay [7] was inactive.
Regarding `O=C1OCCC1Sc1nnc(-c2ccc(Cl)cc2Cl)o1` (stereo not drawn), the result in assay [7] and in assay [9] was inactive.
Regarding `O=C(Nc1cccc(C(=O)O)c1)Nc1ccccc1Cl`, the compound was called inactive in assay [7] and in assay [9].
As for `Clc1ccc(-n2ncc3c(N4CCCC4)ncnc32)cc1`, the call in [7] and in assay [9] was inactive.
